From PubChem BioAssay (Tox21) come the findings set out here.

Structures are written as SMILES. Values without a mark were called inactive. Results filed as inconclusive are left out. Activity calls are given as the source filed them. Unless noted, calls come from the whole dose curve; as a rule, active = well fitted curve in the direction sought with a large enough effect in the repeat runs; inconclusive = weak or mixed curves; inactive = no such curve, though single readings can be large; an effect the other way counts as inactive or inconclusive.

Assay [1] is described as follows: qHTS assay to test for compound auto fluorescence at 535 nm (green) in HEK293 cells (AID 720680).
The nature of assay [2]: qHTS assay to test for compound auto fluorescence at 460 nm (blue) in HEK293 cell free culture (AID 720681). The gist of the method:
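Test compounds were pinned into cell-free culture medium (DMEM with 10% FBS) and fluorescence was read directly at Ex/Em 405/460 nm. Signals were expressed as fluorescence equivalents of triamterene, with DMSO vehicle as control.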

Assay [3] can be described thus: qHTS assay to test for compound auto fluorescence at 535 nm (green) in HEK293 cell free culture (AID 720682). The method, boiled down: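 Each library compound, or DMSO control, is added by pintool to medium alone, comprising DMEM and 10% FBS. Emission at 535 nm following 485 nm excitation is quantified against fluorescein.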
A general note: Quantitative high-throughput screening tests each substance at several concentrations.

A short description of assay [4]: qHTS assay to test for compound auto fluorescence at 590 nm (red) in HEK293 cell free culture (AID 720683). The method, boiled down:
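Tox21 10K library compounds were pinned into cell-free DMEM with 10% FBS and fluorescence was read at excitation 540 nm. Activity is expressed as Rose Bengal sodium equivalency.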

Assay [5] can be described thus: qHTS assay to test for compound auto fluorescence at 590 nm (red) in HepG2 cell free culture (AID 720684). The gist of the method: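 Readout: intrinsic compound fluorescence at 590 nm emission after 540 nm excitation, scaled to Rose Bengal sodium. Matrix was cell-free MEM with 10% FBS; DMSO vehicle wells served as control.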
The nature of assay [6]: qHTS assay to test for compound auto fluorescence at 460 nm (blue) in HepG2 cell free culture (AID 720685). The method, boiled down: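 Cell-free plates of MEM plus 10% FBS received 23 nL compound or DMSO vehicle; blue-channel (405/460 nm) intensity scored against triamterene as reference fluorophore.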
Assay [7] in a line: qHTS assay to test for compound auto fluorescence at 535 nm (green) in HepG2 cell free culture (AID 720686).
Assay [8] can be described thus: qHTS assay to test for compound auto fluorescence at 460 nm (blue) in HepG2 cells (AID 720687). The gist of the method: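 Cells (2,000/well in MEM with 10% FBS) attached overnight at 37 C, then were exposed to compound or DMSO for 1 hr at 37 C, 5% CO2. Fluorescence read at Ex/Em 405/460 nm, expressed as triamterene-equivalent signal.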
The target of assay [9] is Glucocorticoid receptor (Homo sapiens) (UniProt P04150). Kind of assay: qHTS assay to identify small molecule agonists of the glucocorticoid receptor (GR) signaling pathway (AID 720691; active = well fitted activation curve with a large enough effect in the signal ratio in the repeat runs, not every such curve was filed as active; the % refers to the signal ratio). The method, boiled down: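 Steps: seed GR-bla HeLa cells, incubate 4 h at 37 C/5% CO2; pin-transfer DMSO-dissolved compounds; incubate 18 h at 37 C; add LiveBLAzer B/G FRET substrate; after 2 h at room temperature, measure fluorescence.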
Glucocorticoid receptor (Homo sapiens), sequence (P04150 whole entry, looked up): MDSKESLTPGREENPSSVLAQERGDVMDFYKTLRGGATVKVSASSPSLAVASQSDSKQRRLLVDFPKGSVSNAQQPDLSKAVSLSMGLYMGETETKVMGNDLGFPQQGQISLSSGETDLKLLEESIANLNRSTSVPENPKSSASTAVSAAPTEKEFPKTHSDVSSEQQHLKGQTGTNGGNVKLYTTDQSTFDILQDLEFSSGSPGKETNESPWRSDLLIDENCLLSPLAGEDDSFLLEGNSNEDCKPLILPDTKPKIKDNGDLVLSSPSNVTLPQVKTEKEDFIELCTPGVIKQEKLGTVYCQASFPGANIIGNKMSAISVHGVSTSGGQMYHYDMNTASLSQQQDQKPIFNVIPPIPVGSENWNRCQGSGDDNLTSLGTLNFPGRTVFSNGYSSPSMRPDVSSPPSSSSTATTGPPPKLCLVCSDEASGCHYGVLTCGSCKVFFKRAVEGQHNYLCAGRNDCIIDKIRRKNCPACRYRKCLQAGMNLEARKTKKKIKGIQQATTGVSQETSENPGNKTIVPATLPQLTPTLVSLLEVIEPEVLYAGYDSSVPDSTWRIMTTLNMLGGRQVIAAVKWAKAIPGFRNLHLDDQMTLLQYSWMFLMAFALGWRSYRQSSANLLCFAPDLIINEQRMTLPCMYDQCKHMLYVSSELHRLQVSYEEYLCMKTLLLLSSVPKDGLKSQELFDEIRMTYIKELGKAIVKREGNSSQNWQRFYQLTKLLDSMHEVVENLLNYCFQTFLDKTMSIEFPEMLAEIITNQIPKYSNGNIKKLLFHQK

For assay [10] the target is unchanged. Description: qHTS assay to identify small molecule antagonists of the glucocorticoid receptor (GR) signaling pathway (AID 720692; active = well fitted inhibition curve with a large enough effect in the signal ratio in the repeat runs, not every such curve was filed as active; the % refers to the signal ratio). The gist of the method:
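Antagonism was scored as loss of dexamethasone-driven (5 nM final) reporter signal in HeLa cells bearing a glucocorticoid response element–beta-lactamase construct, after 18 h compound exposure at 37 C and 2 h FRET substrate loading.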

The nature of assay [11]: qHTS assay to identify small molecule antagonists of the glucocorticoid receptor (GR) signaling pathway - cell viability counter screen (AID 720693). Note: nearly all actives have a fitted effect of over 55% in size.
Assay [12] in a line: qHTS assay for identifying genotoxic compounds that show differential cytotoxicity against isogenic chicken DT40 cell lines with known DNA damage response pathways - wild type cell line (AID 743012). Note: nearly all actives have a fitted effect of over 60% in size. Note: potency is the fitted concentration of half-maximal effect. The method, boiled down:
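Cytotoxicity in repair-proficient parental chicken DT40 cells serves as the comparator for Rad54/Ku70- and Rev3-deficient lines. Cells were exposed to compounds for 40 h at 37 C/5% CO2, and ATP-based luminescence (CellTiter-Glo) measured viability.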

Assay [13] can be described thus: qHTS assay for identifying genotoxic compounds that show differential cytotoxicity against isogenic chicken DT40 cell lines with known DNA damage response pathways - Rev3 mutant cell line (AID 743014). Note: nearly all actives have a fitted effect of over 55% in size.
Assay [14] is described as follows: qHTS assay for identifying genotoxic compounds that show differential cytotoxicity against isogenic chicken DT40 cell lines with known DNA damage response pathways - Rad54/Ku70 mutant cell line (AID 743015). Note: nearly all actives have a fitted effect of over 60% in size. Note: potency is the fitted concentration of half-maximal effect.
Assay [15] in a line: qHTS assay to identify small molecule antagonists of the androgen receptor (AR) signaling pathway - cell viability counter screen (AID 743033; note: nearly all actives have a fitted effect of over 45% in size).
Assay [16] has as its target Androgen receptor (Homo sapiens) (UniProt P10275). Description: qHTS assay to identify small molecule antagonists of the androgen receptor (AR) signaling pathway (AID 743035; active = well fitted inhibition curve with a large enough effect in the signal ratio in the repeat runs, not every such curve was filed as active; the % refers to the signal ratio). The method, boiled down: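 Steps: seed AR-UAS-bla GripTite HEK293 cells, incubate 4 h at 37C; pin in test compound, then add agonist R1881; incubate 16 h at 37C; add LiveBLAzer B/G FRET substrate, 2 h at room temperature; read fluorescence.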

Assay [17] has the same target. Kind of assay: qHTS assay to identify small molecule agonists of the androgen receptor (AR) signaling pathway (AID 743036; active = well fitted activation curve with a large enough effect in the signal ratio in the repeat runs, with a control signal flat, not every such curve was filed as active; the % refers to the signal ratio). The gist of the method:
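Following a 4 h settling period, AR-UAS-bla HEK293 cells were dosed with compounds for 16 h at 37C. A 2 h room-temperature incubation with LiveBLAzer B/G FRET substrate preceded the fluorescence measurement.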

Assay [18] shares this target. Kind of assay: qHTS assay to identify small molecule agonists of the androgen receptor (AR) signaling pathway using the MDA cell line (AID 743040; note: nearly all actives have a fitted effect of over 20% in size). The gist of the method: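 Agonist activity is measured as luciferase luminescence in human MDA-kb2 cells whose MMTV reporter responds to both AR and GR. Compounds in DMSO incubate 16 h at 37C, 0% CO2, and ONE-Glo is read after 30 min.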

A short description of assay [19]: qHTS assay to identify small molecule antagonists of the androgen receptor (AR) signaling pathway using the MDA cell line - cell viability counter screen (AID 743041; note: nearly all actives have a fitted effect of over 45% in size). The gist of the method: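 qHTS viability read-out; MDA-kb2 AR-luc; R1881-stimulated; 16 h exposure at 37C, 0% CO2; CellTiter-Fluor, 30 min; fluorescence intensity.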
The nature of assay [20]: qHTS assay to identify small molecule antagonists of the thyroid receptor (TR) signaling pathway - cell viability counter screen (AID 743064). Note: nearly all actives have a fitted effect of over 50% in size. The gist of the method: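 CellTiter-Fluor readout, 30 min at 37 °C/5% CO2, following 23.5 h incubation of GH3.TRE-Luc cells with test compound and 1 nM T3 (final).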

Androgen receptor (Homo sapiens), sequence (P10275 whole entry, looked up): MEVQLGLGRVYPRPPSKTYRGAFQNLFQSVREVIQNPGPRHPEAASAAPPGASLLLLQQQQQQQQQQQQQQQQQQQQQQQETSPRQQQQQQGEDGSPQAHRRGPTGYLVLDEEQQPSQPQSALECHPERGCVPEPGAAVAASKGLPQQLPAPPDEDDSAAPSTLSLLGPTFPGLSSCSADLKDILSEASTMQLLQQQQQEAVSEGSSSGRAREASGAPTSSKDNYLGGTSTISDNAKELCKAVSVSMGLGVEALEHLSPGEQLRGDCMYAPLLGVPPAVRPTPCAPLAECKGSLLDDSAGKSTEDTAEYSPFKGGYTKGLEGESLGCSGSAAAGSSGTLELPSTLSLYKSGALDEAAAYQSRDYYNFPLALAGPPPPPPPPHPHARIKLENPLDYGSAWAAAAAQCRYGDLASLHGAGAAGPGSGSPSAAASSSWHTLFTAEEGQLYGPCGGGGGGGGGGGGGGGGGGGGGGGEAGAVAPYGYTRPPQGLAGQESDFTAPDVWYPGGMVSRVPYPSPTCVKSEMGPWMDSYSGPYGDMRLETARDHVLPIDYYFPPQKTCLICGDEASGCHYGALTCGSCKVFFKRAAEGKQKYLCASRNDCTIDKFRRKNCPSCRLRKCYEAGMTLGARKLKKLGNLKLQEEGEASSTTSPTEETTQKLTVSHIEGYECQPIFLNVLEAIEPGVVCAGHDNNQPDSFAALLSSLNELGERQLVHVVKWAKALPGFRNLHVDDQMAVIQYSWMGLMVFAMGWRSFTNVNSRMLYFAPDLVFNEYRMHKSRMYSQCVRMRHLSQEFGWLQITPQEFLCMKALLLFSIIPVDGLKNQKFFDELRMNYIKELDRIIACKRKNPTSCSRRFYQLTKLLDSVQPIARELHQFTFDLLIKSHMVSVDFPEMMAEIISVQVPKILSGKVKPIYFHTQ

As for `Nc1ccccc1Cl`, the call in assay [1], in assay [2], in [3], in assay [4], in assay [5] and in [6] was inactive. Also, the outcome in assay [7], in assay [8], in assay [9] and in [17] was inactive. Besides, the Potency entry in assay [10], in assay [11], in assay [12], in assay [13], in assay [14] and in assay [15] was “inactive” throughout. Moreover, the Potency result in assay [16], in assay [18] and in assay [19] was “inactive” throughout.
Turning to `O=C1OC(=O)C2C1C1(Cl)C(Cl)=C(Cl)C2(Cl)C1(Cl)Cl` (stereo not drawn), the result in [1], in assay [2], in assay [3], in [4], in assay [5] and in assay [6] was inactive. In addition, the molecule was classed as inactive in assay [7], in assay [8] and in assay [9]. Besides, the Potency result in assay [10], in [11], in assay [12], in assay [13], in [14] and in assay [15] was “inactive” each time. For the same molecule, the Potency result in assay [19] and in assay [20] was “inactive” in each case.
For `CN/C(=N\[N+](=O)[O-])NCC1CCOC1` (stereo not drawn), the outcome in assay [1], in [2], in assay [3], in assay [4], in [5] and in assay [6] was inactive. For the same molecule, the molecule was classed as inactive in [7], in assay [8] and in assay [9]. Also, the Potency result in assay [10], in assay [11], in [12], in assay [13], in [14] and in [15] was “inactive” throughout. For the same molecule, the Potency entry in [19] and in assay [20] was “inactive” in each case.
For `CCOC(=O)N(C)C(=O)CSP(=S)(OCC)OCC`, the call in [1], in assay [2], in [3], in [4], in assay [5] and in [6] was inactive. Also, the molecule was classed as inactive in assay [7], in assay [8] and in assay [9]. Besides, the Potency result in [10], in [11], in assay [19] and in assay [20] was “inactive” each time. Moreover, the figures for the Potency in assay [12] and in assay [14] were 30.6 µM (active) and 24.3 µM (active), respectively.
Consider `COP(=S)(OC)Oc1c(Cl)cc(C)cc1Cl`, for which the call in assay [1], in assay [2], in [3], in [4], in [5] and in assay [6] was inactive. Moreover, the molecule was classed as inactive in [7], in assay [8] and in [9]. The Potency result in assay [10], in [11], in [15], in [19] and in [20] was “inactive” in each case.
On to `O=C(O)C(Br)CBr` (stereo not drawn), for which the molecule was classed as inactive in assay [1], in assay [2], in [3], in assay [4], in assay [5] and in assay [6]. Also, the molecule was called inactive in assay [7], in [8] and in [9]. The Potency result in assay [10], in assay [11], in assay [14], in [15], in assay [19] and in assay [20] was “inactive” in each case.
For the molecule `Nc1n[nH]c(N)n1`, the molecule was called inactive in assay [1], in assay [2], in [3], in [4], in assay [5] and in assay [6]. The call in [7], in [8] and in assay [9] was inactive. Also, the Potency entry in [10], in [11], in [13], in [15], in [19] and in assay [20] was “inactive” each time.
Turning to `Cc1ncsc1CCCl`, the outcome in [1], in assay [2], in assay [3], in assay [4], in [5] and in assay [6] was inactive. Also, the result in [7], in assay [8] and in [9] was inactive. In addition, the Potency result in assay [10], in [11], in [12], in [13], in [14] and in assay [19] was “inactive” throughout. Besides, in assay [20], the Potency result is “inactive”.
Consider `COc1cc(C[C@@H](C)N)c(OC)cc1C`, for which the molecule was classed as inactive in assay [1], in assay [2], in [3], in assay [4], in assay [5] and in assay [6]. Also, the outcome in assay [7], in assay [8] and in assay [9] was inactive. The Potency result in assay [10], in assay [11], in [13], in assay [14], in assay [15] and in assay [19] was “inactive” each time.
